Bioassay records: PubChem BioAssay, National Center for Advancing Translational Sciences (NCATS)
The list is not random: actives were taken first. Their share in the collection is about 19%.
HepG2 viability: kills HepG2 cells in TGF-b inhibitor counter-screen | HepG2 CAGA-GFP viability, ATP luminescence, 18 h | Potency, µM (top dose mostly 46.1 µM), usual class: cytotoxic | AID 588856 | hit rate 0.76% among 410,000
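CellTiter-Glo luminescence gave cytotoxicity after 18 hours at 37 degrees C. The cells were HepG2 CAGA-GFP in 1% FBS DMEM, stimulated with 500 pg/mL TGF-beta after compound addition. %Activity was normalised to no-cell wells (complete cell-killing) and DMSO (no toxicity), and curves were fitted and classified.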
TGFb inhibitor: blocks TGF-b signaling; hit rate 1.2% among 410,000; Potency, µM (doses to about 46.1 µM), most hits filed as inhibitors; HepG2 CAGA-GFP TGF-b/SMAD3 reporter, GFP fluorescence, 18 h; TGF-beta stimulated, 500 pg/mL final; note: nearly all actives have a fitted effect of over 65% in size
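Cell-based qHTS in HEPG2 carrying a CAGA-GFP Smad reporter; compounds added before 500 pg/mL final TGF-beta, 18 h incubation at 37 degrees C, GFP fluorescence quantified per cell by imaging cytometry.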
IL1B secr inh: inflammasome signaling inhibition, IL-1 beta readout; THP-1 LPS/ATP IL-1B secretion, AlphaLISA, 16 h; hits give low values; activity change, % at 57.5 µM; hit rate 4.7% among 360,000; AID 743279; in the data active = activity change below about -50%; inconclusive = mostly about -30% to -49%
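Secreted IL-1B measured by AlphaLISA bead assay after 16 h compound exposure of THP-1 cells; compounds (final up to 57.5 uM) added 1 h before LPS (250 ng/mL) and ATP (1.25 mM) stimulation; lower signal means less secretion.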
DT40 TDP1 no CPT: qHTS for Inhibitors of human tyrosyl-DNA phosphodiesterase 1 (TDP1): qHTS in cells in absence of CPT | DT40 Tdp1-/- hTDP1 cells, no CPT, ATP luminescence, 48 h | Potency, µM (highest dose often 46.2 µM), most hits filed as inhibitors | hit rate 15% among 420,000; note: nearly all actives have a fitted effect of over 55% in size
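Cells were dispensed at 400 per well, compounds added by pin tool, plates incubated ≥48 hr at 37 °C, then CellTiter-Glo added for 30 min at room temperature before luminescence reading. Line: DT40 Tdp1-/- complemented with hTDP1; camptothecin omitted.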
DT40 TDP1 CPT: growth inhibition of DT40 Tdp1-/-;hTDP1 cells with camptothecin (screen for TDP1 inhibitors). chicken DT40 Tdp1-/-;hTDP1 cells + 20 nM CPT, ATP luminescence, 48 h. Potency, µM (top dose mostly 46.2 µM), hits mostly inhibitors. hit rate 12% among 420,000; note: nearly all actives have a fitted effect of over 55% in size
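Cell growth measured by CellTiter-Glo luminescence after a minimum 48 h, 37 C compound exposure with 20 nM CPT in Tdp1-knockout DT40 cells stably expressing hTDP1, seeded 400/well; qHTS titration format.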
ASM inhibitor: blocks human secretory acid sphingomyelinase; P17405; placental ASM, HMU-PC fluorogenic substrate, 60 min; Potency, µM (doses to about 57.5 µM), usual class: inhibitors; hit rate 0.006% among 340,000; AID 504937
Target sequence (P17405 47-631 limits assumed): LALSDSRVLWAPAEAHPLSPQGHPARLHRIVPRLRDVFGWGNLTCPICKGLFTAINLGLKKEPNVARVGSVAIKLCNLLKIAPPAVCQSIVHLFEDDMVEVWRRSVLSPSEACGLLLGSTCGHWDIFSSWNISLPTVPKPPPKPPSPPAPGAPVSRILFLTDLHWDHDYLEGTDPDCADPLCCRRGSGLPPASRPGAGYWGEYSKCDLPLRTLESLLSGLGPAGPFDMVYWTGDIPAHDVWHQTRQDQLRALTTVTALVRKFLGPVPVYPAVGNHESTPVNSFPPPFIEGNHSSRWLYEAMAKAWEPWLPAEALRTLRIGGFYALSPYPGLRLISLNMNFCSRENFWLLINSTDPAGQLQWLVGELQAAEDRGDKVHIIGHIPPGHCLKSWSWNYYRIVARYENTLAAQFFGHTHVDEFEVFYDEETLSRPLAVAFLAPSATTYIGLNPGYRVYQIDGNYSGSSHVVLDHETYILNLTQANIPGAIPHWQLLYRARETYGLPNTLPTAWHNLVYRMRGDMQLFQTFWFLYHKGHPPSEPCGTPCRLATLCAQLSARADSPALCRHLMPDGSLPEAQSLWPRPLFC
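HMU-PC0 cleavage (9 uM final) by human placental ASM, 60 min at 37 °C following 10 min compound exposure at RT; stopped at pH 10, fluorescence Ex 386/Em 447 nm.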
Large screens that a line does not name were inactive. Unless noted, calls come from the whole dose curve; as a rule, active = well fitted curve in the direction sought with a large enough effect; inconclusive = small, poorly fitted or top-dose-only effect, or another doubt; inactive = no such curve, though single readings can be large; an effect the other way counts as inactive or inconclusive.

Cc1cc(C)n(-c2ccc(C(=O)O)cc2)n1	none
Cc1cccc(C(=O)N2CCc3cc(-c4nc(NC(=O)CN5CCCC5)sc4C)ccc32)c1	DT40 TDP1 no CPT inconclusive, DT40 TDP1 CPT inconclusive
COc1ccccc1NC(=O)C(=O)NCCC1CCCCN1S(=O)(=O)c1ccc(F)cc1 (stereo not drawn)	DT40 TDP1 no CPT 18.4µM, DT40 TDP1 CPT 14.6µM
Cc1cccc(NC(=O)C2CCN(S(=O)(=O)c3cccc4nsnc34)CC2)c1	TGFb inhibitor inconclusive
COc1cc2c(cc1OC)CN(C(=O)c1oc3ccccc3c1C)CC2	TGFb inhibitor inconclusive, DT40 TDP1 no CPT 23µM, DT40 TDP1 CPT 21µM
Cc1ccc(CNc2ncnc3sc(C(=O)N4CCC[C@H]4C(N)=O)c(C)c23)o1	none (no result: HepG2 viability, TGFb inhibitor, IL1B secr inh, ASM inhibitor)
Cc1ccc(C)c(NC(=O)C2CCCN(S(=O)(=O)c3cccc4nsnc34)C2)c1 (stereo not drawn)	TGFb inhibitor inconclusive, DT40 TDP1 no CPT 26µM (no result: IL1B secr inh, ASM inhibitor)
Cc1ccc(CNC(=O)CCn2cnc3ccccc3c2=O)cc1	none (no result: IL1B secr inh, ASM inhibitor)
Cc1ccc(NS(=O)(=O)c2c(C(=O)N3CCCCCC3)c(C)n(C)c2C)cc1C	DT40 TDP1 no CPT inconclusive, DT40 TDP1 CPT inconclusive
COc1ccc(-c2c3c(=O)n(C)c(=O)n(C)c3c3c(-c4ccccc4)nc4ccccc4n23)cc1	DT40 TDP1 no CPT 2.3µM (no result: IL1B secr inh, ASM inhibitor)
Cc1ccc(S(=O)(=O)c2ncccc2[N+](=O)[O-])cc1	TGFb inhibitor 2.5µM, IL1B secr inh -102, DT40 TDP1 no CPT 0.65µM, DT40 TDP1 CPT 1.2µM
Cc1ccc2c(c1)-c1c(ssc1=S)C(C)(C)N2C(=O)CSC1=NCCS1	IL1B secr inh -66, DT40 TDP1 no CPT inconclusive, DT40 TDP1 CPT inconclusive
CCCCN(CC)S(=O)(=O)c1ccc(C(=O)N=c2sc3cc(NC(C)=O)ccc3n2C)cc1	DT40 TDP1 no CPT 16µM, DT40 TDP1 CPT 8.2µM
CCCn1c2ccccc2c2cnn(CC(=O)O)c(=O)c21	none
CCCCN1C(=O)C(CC(=O)NCCCCc2ccccc2)CC(C(=O)N2CCOCC2)=C1C (stereo not drawn)	none (no result: ASM inhibitor)
COc1ccc(C(CNC(=S)NCc2ccccc2)N2CCCC2)cc1 (stereo not drawn)	IL1B secr inh -72.0
CCC(C)[C@H]1CNC(=S)N1CCc1cc(C(F)(F)F)cc(C(F)(F)F)c1 (stereo partly drawn)	TGFb inhibitor inconclusive, IL1B secr inh -55, DT40 TDP1 no CPT 21µM, DT40 TDP1 CPT inconclusive
Cc1ccc(NC(=O)c2oc3ccc(S(=O)(=O)N4CCC5(CC4)OCCO5)cc3c2C)c(C)c1	TGFb inhibitor inconclusive, DT40 TDP1 no CPT 6.51µM, DT40 TDP1 CPT 8.2µM (no result: IL1B secr inh, ASM inhibitor)
O=C(c1ccc([N+](=O)[O-])o1)N1CCOCC1	DT40 TDP1 no CPT inconclusive
CC(C)n1cc(CN2CCN(CCc3ccccc3)C(CCO)C2)cn1 (stereo not drawn)	IL1B secr inh inconclusive
Cc1cc(-c2ccccc2)nc(N(C)C)c1S(C)(=O)=O	DT40 TDP1 no CPT inconclusive, DT40 TDP1 CPT inconclusive
CC(C)n1nc(C(=O)Nc2nnc(SCc3c(Cl)cccc3Cl)s2)c2ccccc2c1=O	DT40 TDP1 no CPT inconclusive, DT40 TDP1 CPT 10.3µM
Cc1nn(CC(=O)OCC(=O)c2ccccc2)c(C)c1[N+](=O)[O-]	none
O=C(C1CCCCC1)N1CCOc2ccc(CN3CCN(Cc4ccccn4)CC3)cc2C1	none (no result: HepG2 viability, TGFb inhibitor, IL1B secr inh, ASM inhibitor)
Cc1ccc(C)c(N(C(=O)c2snc(C(N)=O)c2N)C(C(=O)NCC2CCCO2)c2cccs2)c1 (stereo not drawn)	DT40 TDP1 no CPT 8.2µM, DT40 TDP1 CPT 7.31µM
CCOC(=O)c1cc(-c2ccccc2)sc1NC(=O)C(C)N1C(=O)NC(C)(c2ccc(Cl)cc2)C1=O (stereo not drawn)	IL1B secr inh -53
CCCCNC(=O)c1onc(CSc2ccc(C)c(C)c2)c1C(=O)O	none
CCn1c(CNc2ccc(Cl)cc2)nnc1SCc1ccc(Cl)cc1	TGFb inhibitor inconclusive, DT40 TDP1 no CPT 18µM, DT40 TDP1 CPT inconclusive
